Data from the supplement of paper PMC7595190.
A number with no mark means an inactive call.

Assays:
Test in all cases: CellTox Green cytotoxicity fluorescence relative to DMSO vehicle (fold of vehicle RFU); higher = more cell death (loss of membrane integrity), active = 2 or more
[1] = system: CMK
Summary of the method: (§1)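 MV4-11, CMK and Kasumi-1 cells were plated in 96-well black optical-bottom plates at 4.0 × 10^4 cells per well, and CellTox Green reagent was added at the time of seeding. Single compounds from the Selleckchem apoptosis library were diluted in DMSO and added at final concentrations of 0.01, 0.1 and 1 µM, with 0.1% DMSO as vehicle. Plates were kept at 37 °C and 5% CO2 and read at 24, 48 and 72 h (Ex 485 nm, Em 520 nm). Cytotoxicity reflects loss of membrane integrity and is given as fluorescence relative to the DMSO vehicle, expressed as fold.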

[2] = system: Kasumi-1
Summary of the method: as §1

[3] = system: MV4-11
Summary of the method: as §1

| Structure (SMILES) | CellTox Green cytotoxicity fluorescence ([1]; 0.01 µM, 24 h) | CellTox Green cytotoxicity fluorescence ([1]; 0.01 µM, 48 h) | CellTox Green cytotoxicity fluorescence ([1]; 0.01 µM, 72 h) | CellTox Green cytotoxicity fluorescence ([1]; 0.1 µM, 24 h) | CellTox Green cytotoxicity fluorescence ([1]; 0.1 µM, 48 h) | CellTox Green cytotoxicity fluorescence ([1]; 0.1 µM, 72 h) | CellTox Green cytotoxicity fluorescence ([1]; 1 µM, 24 h) | CellTox Green cytotoxicity fluorescence ([1]; 1 µM, 48 h) | CellTox Green cytotoxicity fluorescence ([1]; 1 µM, 72 h) | CellTox Green cytotoxicity fluorescence ([2]; 0.01 µM, 24 h) | CellTox Green cytotoxicity fluorescence ([2]; 0.01 µM, 48 h) | CellTox Green cytotoxicity fluorescence ([2]; 0.01 µM, 72 h) | CellTox Green cytotoxicity fluorescence ([2]; 0.1 µM, 24 h) | CellTox Green cytotoxicity fluorescence ([2]; 0.1 µM, 48 h) | CellTox Green cytotoxicity fluorescence ([2]; 0.1 µM, 72 h) | CellTox Green cytotoxicity fluorescence ([2]; 1 µM, 24 h) | CellTox Green cytotoxicity fluorescence ([2]; 1 µM, 48 h) | CellTox Green cytotoxicity fluorescence ([2]; 1 µM, 72 h) | CellTox Green cytotoxicity fluorescence ([3]; 0.01 µM, 24 h) | CellTox Green cytotoxicity fluorescence ([3]; 0.01 µM, 48 h) | CellTox Green cytotoxicity fluorescence ([3]; 0.01 µM, 72 h) | CellTox Green cytotoxicity fluorescence ([3]; 0.1 µM, 24 h) | CellTox Green cytotoxicity fluorescence ([3]; 0.1 µM, 48 h) | CellTox Green cytotoxicity fluorescence ([3]; 0.1 µM, 72 h) | CellTox Green cytotoxicity fluorescence ([3]; 1 µM, 24 h) | CellTox Green cytotoxicity fluorescence ([3]; 1 µM, 48 h) | CellTox Green cytotoxicity fluorescence ([3]; 1 µM, 72 h) |
| --- | --- | --- | --- | --- | --- | --- | --- | --- | --- | --- | --- | --- | --- | --- | --- | --- | --- | --- | --- | --- | --- | --- | --- | --- | --- | --- | --- |
| COCC[n+]1c2c(n(Cc3cnccn3)c1C)C(=O)c1ccccc1C2=O [Sepantronium Bromide] | 0.916 | 0.91 | 0.922 | 0.955 | 1.02 | 0.927 | 1.06 | 1.53 | 1.41 | 1.02 | 1.03 | 1.11 | 1.08 | 1.41 | 1.57 | 1.5 | 2.08 (active) | 2.15 (active) | 0.95 | 0.938 | 0.957 | 1.02 | 1.83 | 2.14 (active) | 1.35 | 2.26 (active) | 2.48 (active) |
| COc1cccc(-n2c(=O)[nH]c3cc(Cl)n(-c4ccc(-c5cccc(OC)c5O)cc4)c3c2=O)c1 | 0.99 | 0.943 | 1.27 | 0.996 | 0.985 | 0.962 | 0.95 | 0.915 | 0.832 | 0.97 | 0.973 | 1.13 | 0.99 | 0.989 | 0.991 | 0.947 | 0.91 | 0.877 | 0.975 | 0.924 |  | 0.975 | 0.966 | 0.959 | 1.01 | 1 | 1 |
| O=C1CCC(N2C(=O)c3ccccc3C2=O)C(=O)N1 (stereo not given) [Thalidomide] | 0.979 | 0.985 | 0.989 | 0.945 | 0.95 | 0.986 | 0.982 | 0.962 | 1.19 | 0.98 | 0.96 | 0.95 | 0.938 | 0.934 | 0.908 | 0.972 | 0.981 | 0.997 | 0.964 | 0.959 | 0.973 | 0.954 | 0.962 | 0.958 | 0.952 | 0.965 | 1.12 |
